# Compound activity deposited in PubChem by Broad Institute.
# Compounds with a hit are over-represented: about 3.4% of the library has one in this group of screens.
# LGR2 antag: blocks bursicon-induced cAMP signaling via Drosophila LGR2 | HEK293 LGR2, CRE-luciferase, bursicon-stimulated, 4 h | inhibition, % at 9.99 µM | actives 0.35% (n = 380,000) | AID 720647;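 active means drop in luminescence signal, shown as inhibition above about 50% in the replicate tests, limit read from the data, passing the limit was not always enough; inconclusive means probably only some replicates passing the limit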;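 further: agonist challenge used bursicon conditioned medium at about half maximal strength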
# PGC1a acetyl inh: modulators of PGC1a acetylation; U2OS PGC1a acetylation, AlphaScreen anti-acetyl-lysine; with virally co-expressed GCN5 acetyltransferase; inhibition, % at 15.6 µM; actives 0.17% (n = 350,000); AID 651687;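 active means every replicate shows inhibition of at least 40%; inconclusive means mean inhibition at least 40% but some replicate below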;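 further: 0% = neutral control wells and 100% = positive control wells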
# EWS-Fli inh: inhibitors of EWS/Fli oncoprotein transcriptional activity; actives 0.67% (n = 350,000); inhibition, % at 12.6 µM; AID 651661; A673 NR0B1-luciferase reporter, viability-normalised;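 active means mean inhibition of at least 50% after viability correction, with every replicate also passing that limit; inconclusive means mean reaches 50% but only one of two replicates passes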;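 further: firefly luciferase signal divided by Alamar Blue viability fluorescence both relative to DMSO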
# SIRT5 inh: inhibitors of human sirtuin-5 desuccinylase. inhibition, % at 15 µM. Q9NXA8. actives 1.1% (n = 330,000). Purified SirT5, succinyl-peptide AMC, trypsin-coupled fluorescence; in the data active means inhibition above about 15%; inconclusive means no clear call, values can overlap the other calls
# Target sequence (Q9NXA8 whole entry, looked up): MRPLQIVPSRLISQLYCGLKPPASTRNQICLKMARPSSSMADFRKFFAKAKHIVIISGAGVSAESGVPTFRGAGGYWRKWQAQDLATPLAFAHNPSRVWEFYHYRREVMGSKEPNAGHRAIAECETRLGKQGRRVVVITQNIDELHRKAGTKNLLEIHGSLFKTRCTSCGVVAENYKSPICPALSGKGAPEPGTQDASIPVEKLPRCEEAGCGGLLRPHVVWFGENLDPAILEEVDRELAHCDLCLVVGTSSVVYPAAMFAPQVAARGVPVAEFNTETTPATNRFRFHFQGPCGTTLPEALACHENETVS
# PAX8 inh HTS: lowers PAX8-driven luciferase in RMG-I cells. AID 652154. inhibition, % at 12.6 µM. actives 1.2% (n = 360,000). RMG-I TPO-luciferase reporter, SteadyGlo, 24 h;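 active means mean replicate inhibition at least 60% with every replicate also reaching 60%; inconclusive means only one of the two criteria is met; inactive means mean below 60% and not all replicates reaching 60%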;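 further: luciferase light reporting Pax8 driven TPO promoter activity; plate controls were median of neutral control wells for no effect and mitoxantrone controls for full effect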
# rRNA inh HTS: inhibitors of bacterial rRNA selective over humanized ribosomes; E. coli WT GFP vs humanized-ribosome RFP mutants, fluorescence, 24 h; hits give low values; DMSO median 0, no signal -100; GFP signal change (wild-type ribosome), % (test concentration not listed); actives 1.6% (n = 350,000); AID 720706;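 active means significant combined selectivity score with lowered wild-type GFP, culture density cut under 30%, mutant RFP and density less affected; inactive means any of these conditions unmet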
# The depositor's hits bear a star; ? = inconclusive; nt = no result given; ! = not active in a repeat.
SMILES,LGR2 antag,PGC1a acetyl inh,EWS-Fli inh,SIRT5 inh,PAX8 inh HTS,rRNA inh HTS
Cc1ccc(S(=O)(=O)N(C)C[C@@H]2OCCCC[C@@H](C)Oc3ccc(N(C)C)cc3C(=O)N([C@H](C)CO)C[C@H]2C)cc1,-23.3,-41.7,-13.4,-0.2,35.6,-6.0
CN(C)c1ccc(/C=C(\C#N)c2ccccn2)cc1,93.5*,-3.9,nt,nt,26.3,nt
CCOc1cc(/C=N/N=C(N)N)ccc1OCc1ccc(Cl)cc1,53.3*,55.7*,-3.8,1.9,31.0,-32.6
COc1ccc(C2C(O)C(c3c[nH]c4ccccc34)=NN2C(=O)CCl)cc1 (stereo not drawn),22.8,nt,62.2*,-0.1,117.4*,-2.8
C[C@@H]1CN([C@H](C)CO)C(=O)Cc2cc(NS(C)(=O)=O)ccc2O[C@H]1CN(C)Cc1ccc(C(F)(F)F)cc1,-28.4,31.5,-5.6,6.6,23.6,-4.0
C=CCN1C(=O)C2C(C(=O)NCc3ccccc3)C3C=CC2(O3)C1C(=O)NC(C)(C)C (stereo not drawn),nt,11.0,nt,nt,nt,nt
O=C(C[C@@H]1CC[C@H]2[C@@H](COC[C@H](O)CN2Cc2cc(F)cc(F)c2)O1)NC1CCC1,-9.1,6.0,-7.8,-2.2,-5.8,-1.8
CNc1ccc2ncc(-c3ccc(OC)c(OC)c3)n2n1,-7.9,58.3*,-1.4,-3.9,-52.6,-6.5
CCCc1cn(CC[C@H]2CC[C@@H](NS(=O)(=O)c3ccccc3Cl)[C@H](CO)O2)nn1,-2.5,8.6,2.8,1.7,4.8,3.9
CCOC(=O)c1ccc(NC(=O)CNNC(=O)COc2ccccc2C)cc1,-12.3,nt,11.7,-0.9,5.1,-29.2*
C=CCNc1ncnc2c1ncn2C1OC(CO)C(O)C1O (stereo not drawn),nt,0.6,nt,nt,nt,nt
O=C(O)c1ccc2c(c1)ncn2C1CCCC1,-59.5,-7.7,-12.0,20.7*,-28.6,2.1
COc1cc(CN2CC3(CN(C(=O)c4ccc5c(c4)OCO5)C3)c3c(n(C)c4cc(OC)ccc34)[C@H]2CO)cc(OC)c1,14.5,-19.2,12.0,nt,nt,1.2
CC(=O)Nc1ccc(/C(C)=N/NC(=O)c2ccc(CN3CCOCC3)cc2)cc1,-43.0,10.8,-5.5,35.2*,-24.5,6.1
C[C@@H]1CN([C@H](C)CO)C(=O)c2cc(N(C)C)ccc2O[C@H]1CN(C)C(=O)Nc1ccc(F)cc1,11.5,-0.7,1.7,33.7*,0.0,1.6
C/C(=N\NC(=O)c1c([N+](=O)[O-])c(C)nn1C)c1ccc(NC(=O)C2CCCC2)cc1,-16.6,-27.0,52.1*,-12.3,-1.4,-6.7
CCOC(=O)c1nn(-c2ccccc2)cc1O,-21.2,nt,-2.0,27.8*,-59.6,-6.5
CO[C@H]1CN(C)C(=O)c2cc(NC(=O)c3nc4ccccc4s3)ccc2OC[C@H](C)NC[C@H]1C,-12.2,-2.2,-24.8,1.9*,6.9,-12.4
COCC(=O)Nc1ccc2c(c1)[C@H]1C[C@@H](CC(=O)NCc3cccnc3)O[C@H](CO)[C@H]1O2,1.4,5.5,-1.9,0.4,-1.8,5.2
CCOc1ccc(Nc2ncnc3ccc([N+](=O)[O-])cc23)cc1,40.7,49.6*,-3.9,-2.5,10.3,-0.6
CC1CC(NC(=O)c2cc3c(=O)n4ccccc4nc3n2C)CC(C)(C)C1 (stereo not drawn),0.3,-10.7,nt,15.0*,-10.6,2.5
CC1(C(=O)NCc2ccccc2)CSCC(=O)N1CCc1c[nH]c2ccccc12 (stereo not drawn),-1.3,nt,4.9,-0.4,12.0,-41.0*
CCS(=O)(=O)Nc1ccc2c(c1)C(=O)N(C)C[C@@H](OC)[C@H](C)CN(Cc1ccccn1)[C@H](C)CO2,12.7,2.8,8.2,1.3,-28.5,-1.1
O=C(NCc1ccccc1)c1ccc(Br)o1,-19.7,nt,-2.3,nt,2.6,9.5
CO[C@@H]1CN(C)C(=O)c2ccc(NC(=O)c3cnccn3)cc2OC[C@@H](C)NC[C@H]1C,-6.7,2.9,-3.9,15.4*,nt,1.8
SMILES,LGR2 antag,PGC1a acetyl inh,EWS-Fli inh,SIRT5 inh,PAX8 inh HTS,rRNA inh HTS
Cc1nn(C2CCS(=O)(=O)C2)c2nc(C3CC3)cc(C(=O)Nc3cccc(C#N)c3)c12 (stereo not drawn),-21.3,-4.5,11.4,-7.6,74.7*,-9.8
COc1cc(NC(=O)N2CCNC2=O)cc(C(=O)Nc2cccc(C(F)(F)F)c2)c1,-5.1,nt,59.4*,-2.7,62.9*,7.4
CCn1c(C)cs/c1=N\S(=O)(=O)c1ccccc1,9.8,-0.6,5.4,nt,-8.8,-7.1
COc1ccc(NC(=O)N(C)C[C@H]2Oc3ccc(NC(=O)C4CCCCC4)cc3C(=O)N([C@H](C)CO)C[C@H]2C)cc1,18.7,-1.5,-7.1,0.5,nt,-3.9
CC1CCN(CCc2nc3cc(NS(=O)(=O)c4ccccc4)ccc3n2C)CC1,nt,8.3,nt,nt,93.1*,nt
O=C(c1ccccc1)c1ccc(OCCCN2CCCC2)cc1,-19.2,1.6,10.9,-0.4,-14.8,-0.2
Cc1noc(C)c1NC(=O)Nc1ccc2c(c1)C(=O)N([C@@H](C)CO)C[C@H](C)[C@@H](CN(C)CC1CCCCC1)O2,17.6,2.8,0.7,nt,-4.8,3.6
CO[C@@H]1CN(C)C(=O)c2ccc(NC(C)=O)cc2OC[C@H](C)N(Cc2ccncc2)C[C@H]1C,9.9,-16.3,-7.9,-2.3,nt,0.7
COCC#Cc1cnc2c(c1)C(=O)N([C@@H](C)CO)C[C@@H](C)[C@H](CN(C)S(C)(=O)=O)O2,7.4,-1.6,-3.6,5.1,-8.2,6.7
CC(C)NC(=O)Nc1ccc2c(c1)C(=O)N(C)C[C@@H](C)[C@H](CN(C)C)O2,nt,nt,nt,nt,nt,1.7
C[C@@H]1CN([C@@H](C)CO)C(=O)Cc2cc(NS(=O)(=O)c3ccc(F)cc3)ccc2O[C@@H]1CN(C)Cc1ccc(Cl)c(Cl)c1,2.6,-0.2,9.8,nt,2.4,-1.4
Cc1ccccc1S(=O)(=O)N1CC[C@H]2[C@H](CO)Nc3ccc(-c4ccc(C#N)cc4)cc3[C@H]21,-12.1,9.1,8.2,0.3,-23.6,-2.2
O=C(c1ccc(Cl)cc1)N1CCCCC(Sc2nnc(-c3ccc4c(c3)OCO4)o2)C1=O (stereo not drawn),nt,-8.0,nt,nt,70.1*,nt
COc1ccc(S(=O)(=O)c2ccc(OC)cc2)cc1,nt,-11.5,nt,nt,-0.6,nt
COc1cc(-c2nnc(SCC(=O)c3ccccc3)o2)cc(OC)c1OC,4.1,1.7,2.4,-9.1,nt,-24.6*
C[C@H]1CN([C@@H](C)CO)C(=O)c2cccc(NC(=O)c3cnccn3)c2O[C@@H]1CN(C)C(=O)NC1CCCCC1,-1.7,-4.9,4.6,-2.4,-6.8,1.9
NC(=O)[C@@H]1[C@H]2C(=O)O[C@H](c3ccccc3)[C@H](c3ccccc3)N2[C@H](c2ccccc2OCCO)[C@@]12C(=O)Nc1ccccc12,nt,-5.1,23.9,10.2,83.8*,nt
